Screening data (PubChem)
In the library only some 4.8% were active in any assay of this set; here they are far more common.
DAX1 inh-1 = inhibitors of DAX1 repression of SF-1 activated StAR promoter; AID 652010; inhibition, % at 6.8 µM; 1.1% of 370,000 active; HEK293T StAR-luciferase reporter, SF-1/DAX-1 repression relief;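 active = inhibition above the mean over all tested compounds plus 3 SD, cut at about 3.6% in these data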;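 also: higher inhibition means more luminescence from relief of DAX-1 repression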
ssDAF-12 act = activators of S. stercoralis DAF-12 nuclear receptor. activation, % at 6.8 µM. AID 652126. 1% of 370,000 active. HEK293 ssDAF-12/GRIP1 lit1-tk-luc reporter, luminescence; % of 3 µM dafachronic acid response;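 active = activation above the mean over all tested compounds plus 3 SD, cut at about 0.9% in these data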
hcDAF12 agonist = activates DAF-12 receptor from parasite H. contortus; HEK293 hcDAF-12 lit1-tk-luc reporter, luminescence; 0% DMSO, 100% Δ7-dafachronic acid; activation, % at 6.8 µM; 1.4% of 370,000 active;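 active = activation above the mean of all tested compounds plus 3 SD, cut at about 5.5% in these data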
SMARCA2 activ = activators of SMARCA2 function; activation, % at 9.1 µM; 1% of 370,000 active; MG213 cells, MMTV-luciferase reporter, dexamethasone, overnight; in the data active = activation above about 7.8%
DAX1 inh-2 = inhibitors of human orphan nuclear receptor DAX1 (NR0B1); 0.99% of 340,000 active; inhibition, % at 6.75 µM; P51843; AID 504766; HEK293 Gal4-DAX1 luciferase reporter, luminescence;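 active = inhibition above the mean over all tested compounds plus 3 SD, cut at about 4.2% in these data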;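 also: inhibition shows as a rise in luminescence from relieved DAX1 repression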
Target sequence (P51843 207-470 limits assumed): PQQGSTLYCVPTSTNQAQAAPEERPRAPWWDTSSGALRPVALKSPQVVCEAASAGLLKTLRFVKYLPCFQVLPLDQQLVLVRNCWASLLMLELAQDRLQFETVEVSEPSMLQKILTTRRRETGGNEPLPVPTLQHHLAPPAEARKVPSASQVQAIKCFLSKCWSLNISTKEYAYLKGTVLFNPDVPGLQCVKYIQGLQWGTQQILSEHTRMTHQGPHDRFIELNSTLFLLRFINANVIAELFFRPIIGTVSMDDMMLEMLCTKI
hgDAF-12 ag = agonists of H. glycines DAF-12 nuclear receptor | activation, % at 6.8 µM | HEK293 GAL4-hgDAF12 UAS-luciferase reporter, agonist luminescence; normalized to butyrate control | 1.8% of 370,000 active | AID 687014;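 active = activation above a cutoff set at the mean of all screened compounds plus 3 SD, cut at about 10% in these data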
SMARCA2 conf = confirmation of SMARCA2 (BRM) function activators | shares compounds with SMARCA2 activ | AID 652260 | activation, % at 9.1 µM | 30% of 3,500 active | MG213 cells, MMTV-luciferase with dexamethasone, luminescence, overnight; MG213 cells expressing E1A, Rb sequestered; DMSO wells 0%, reference activator 100%;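 active = activation above its plate's cutoff, the mean activation of tested wells plus 3 SD, cut at about 7.9% in these data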
VP16 Luc act = GAL4-VP16 reporter activation counter-screen. activation, % at 9.1 µM. 41% of 3,500 active. HEK293 GAL4-VP16 pG5luc reporter, luciferase luminescence; scaled: DMSO wells 0%, SAHA wells 100%. shares compounds with SMARCA2 activ;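 active = activation above the solvent-only control well mean plus 3 SD, averaged across control plates, cut at about 5.2% in these data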
Numbers stand for hits; . = inactive; / = no result shown.

SMILES	DAX1 inh-1	ssDAF-12 act	hcDAF12 agonist	SMARCA2 activ	DAX1 inh-2	hgDAF-12 ag	SMARCA2 conf	VP16 Luc act
N#Cc1c(/N=C/N2CCOCC2)sc2c1CCCCC2	.	.	.	18	.	.	.	12
O=C(CN1CCCCC1)Nc1ccc(S(=O)(=O)N2CCOCC2)cc1	.	.	.	.	.	.	/	/
COC(=O)[C@@H](NC(=O)c1ccccc1OC1CCN(S(C)(=O)=O)CC1)C(C)C	.	.	.	.	.	.	/	/
Clc1cccc(-c2nc3ccc(Cl)cn3c2Cc2ccccc2)c1	.	.	.	8.2	/	.	.	.
COc1ccc(OC)c(/C=C2\SC(N3CCCCC3)=NC2=O)c1	.	.	.	8.0	.	.	.	.
CCc1ccc(NC(=O)CCCn2nc(CC)n3c(cc4occc43)c2=O)cc1	.	.	.	9.6	.	.	.	.
CCCN(CC1CC1)C(=S)NC(=O)c1ccc(S(=O)(=O)N2CCOCC2)cc1	.	.	.	.	.	.	/	/
C/C(CC(=O)Nc1ccc(F)cc1)=N\NC(=O)c1ccccn1	.	.	.	9.2	.	11	.	.
Cc1ccc2cc(CCNC(=O)CCCc3ccccc3)c(=O)[nH]c2c1C	.	.	.	.	.	.	/	/
CC(C)COc1ccc(-c2nnn(CC(=O)N3CCCC3)n2)cc1	.	.	.	9.9	.	.	.	8.2
Cn1ccc2c(-c3ccc4[nH]ccc4c3)cc3c(c21)C1CCC3O1 (stereo not given)	.	.	.	.	/	.	/	/
Cc1c(N)ccc(-n2nc3ccccc3n2)c1C	.	.	.	.	/	.	/	/
COCCNC(=O)[C@@H]1CSC2c3ccccc3C(=O)N21 (stereo not given in full)	.	.	.	.	.	.	/	/
CCc1ccc(C(O)c2ncc(-c3ccccc3F)[nH]2)cc1 (stereo not given)	4.1	.	.	13	/	.	.	.
CC1CN(C(=O)c2cccc(COc3ccc(Br)cc3)c2)CC(C)O1 (stereo not given)	.	.	.	.	.	.	/	/
COc1cccc2sc3ccc(NCCC4CCCN4C)cc3c(=O)c12 (stereo not given)	.	.	.	.	.	.	/	/
COc1cc(OC)cc(C(=O)Oc2ccc(/C=N/Nc3nc4ccccc4s3)cc2OC)c1	.	.	.	.	.	.	/	/
c1ccc(N2CCN(c3ncnc4scc(-c5cccs5)c34)CC2)cc1	.	.	.	.	.	.	/	/
CNS(=O)(=O)c1ccc(NC(=S)Nc2ccc3c(c2)OCO3)cc1	.	.	.	9.0	.	11	.	.
O=C1c2cccc3c2C2(O)c4c1cccc4C(=O)c1cccc(c12)C3=O	.	.	.	8.1	.	.	.	.
CCOC(=O)Cn1cc(CN2C(C(=O)OC)CN(Cc3ccc(F)cc3)CCS2(=O)=O)nn1 (stereo not given)	.	.	.	.	/	.	/	/
COc1cc(OC)nc(C(NC(=O)C2CCN(Cc3c[nH]c4ccccc34)CC2)c2ccc(Cl)cc2)n1 (stereo not given)	.	.	.	12	/	.	.	.
Cc1ccc(NC(=O)C2Cc3ccccc3O/C2=N\O)cc1C (stereo not given)	.	.	.	.	.	.	/	/
COc1cc2oc(-c3ccc(O)cc3)cc(=O)c2c(O)c1OC	.	.	.	.	.	.	/	/
Cc1ccc(CN(C(=O)c2cc3ccccc3oc2=O)C2CCS(=O)(=O)C2)cc1 (stereo not given)	.	.	.	8.7	.	.	.	.
SMILES	DAX1 inh-1	ssDAF-12 act	hcDAF12 agonist	SMARCA2 activ	DAX1 inh-2	hgDAF-12 ag	SMARCA2 conf	VP16 Luc act
CCC(C(=O)Nc1cnccn1)c1ccccc1 (stereo not given)	.	.	.	.	.	.	/	/
COc1ccccc1OCCSc1nnnn1-c1ccc(C)cc1	.	.	.	9.0	.	.	.	.
COc1ccc(C2=Nn3c(nnc3-c3ccccc3Cl)SC2)cc1OC1CCOC1 (stereo not given)	.	.	.	11	.	.	18	.
CCn1c(CNC(=O)COc2ccc(C(C)C)cc2)nnc1SCC(=O)Nc1ccccc1F	.	.	.	.	.	.	/	/
COC(=O)c1ccc(COc2ccccc2/C=C(\C#N)C(=O)Nc2ccc(C)cc2C)cc1	.	.	.	.	.	.	/	/
Cc1cc(O)c(NC(=O)c2ccco2)cc1C	.	.	.	8.9	.	.	.	.
CC1(C(=O)NS(=O)(=O)Cc2ccccc2)CCN1C(=O)Cc1ccc(-c2ccccc2)cc1 (stereo not given)	.	.	.	8.3	/	.	.	.
Cc1cc(C(=O)COC(=O)c2n[nH]c(=O)c3ccccc23)c(C)n1C	.	.	.	.	.	.	/	/
COc1ccc(-c2cc(C(=O)NC(Cc3cc4ccccc4[nH]3)C(=O)O)c(C)o2)cc1OC (stereo not given)	.	.	.	11	.	.	9.9	.
Nc1nnc(SCC(=O)Nc2cc(F)ccc2F)s1	.	.	.	.	.	.	/	/
CCOC(=O)C1(C)NC(c2cccs2)C2C(=O)N(c3ccc(C)cc3)C(=O)C21 (stereo not given)	.	.	.	.	.	.	/	/
CCCOc1ccc2c(c1)C(=NN=C(N)N)c1cc(OCCC)ccc1-2	.	.	.	.	.	.	/	/
COc1ccc(Cc2c(-c3ccccc3)nc3ccc(C)cn23)c(C)c1	3.9	1.5	.	9.2	/	14	.	.
CN(C)S(=O)(=O)c1ccc(C(=O)Nc2ccc3c(c2)CCC3)cc1	.	.	.	.	.	.	/	/
CC(C)(O)[C@H]1Cc2cc3ccc(=O)oc3cc2O1	.	.	.	9.1	.	.	11	6.2
O=C(NNC(=O)c1ccccc1Cl)c1ccncc1	.	.	.	8.7	.	.	.	.
CCN(CC(=O)Nc1c(F)cccc1F)C(=O)c1ccc(S(=O)(=O)N2CCC(C)CC2)cc1	.	.	.	.	.	.	/	/
CC(C)Oc1ccc(C2CC(=O)N(c3ccc(C(=O)O)cc3)C2=O)cc1 (stereo not given)	.	.	.	.	.	.	/	/
O=C(NC1=NCCS1)c1ccccc1OCc1ccc(F)cc1	.	.	.	10	.	.	.	.
COc1ccc(-c2cnc3c(NC=O)cc(-c4cc(OC)c(OC)c(OC)c4)cn23)cc1OC	.	.	.	15	/	.	24	9.4
O=C(O)CC1=C(O)C(=O)N(c2ccccc2)C1c1ccccc1 (stereo not given)	.	.	.	.	.	.	/	/
Cc1c(F)cccc1NS(=O)(=O)c1ccccc1C#N	.	.	.	9.2	.	.	.	.
CC(C)(C)c1ccc(C(=O)Nc2ccc(S(=O)(=O)Nc3cnc4ccccc4n3)cc2)cc1	.	.	.	.	.	.	/	/
CCOC(=O)/C(C#N)=C/c1cc(C)n(-c2ccc(C)cc2)c1C	.	.	.	.	.	.	/	/
